Assay outcomes as filed in PubChem.
This is a sample that favours compounds with a hit; in the whole collection about 9.2% have one here.
ELG1 DNA repair – qHTS screen for small molecules that inhibit ELG1-dependent DNA repair in human embryonic kidney (HEK293T) cells expressing luciferase-tagged ELG1; HEK293T ELG1-luciferase reporter, luminescence, 16 h; DNA damage induced by 5-fluorouridine; Potency, µM (doses to about 46.1 µM), actives largely listed as inhibitors; 330,000 tested, 2.3% active; also: nearly all actives have a fitted effect of over 55% in size
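Luminescence from the luciferase reporter, measured 30 min after ONE-Glo reagent at room temperature, was the read-out. Beforehand, 2,000 cells per well were exposed for 16 hr at 37 °C to 5-fluorouridine together with compound or vehicle.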
Rab9 promoter act – qHTS Assay for Rab9 Promoter Activators; Potency, µM (series often up to 9.22 µM), most hits filed as activators; AID 485297, 2010; 320,000 tested, 2.8% active; Huh7 Rab9 promoter-luciferase reporter, luminescence, 24 h; also: nearly all actives have a fitted effect of over 60% in size
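Luciferase signal after 10 min detection reagent at ambient indicates Rab9 promoter upregulation; stably transfected Huh7 cells were treated 24 h with compound in DMSO at 37 °C, 5% CO2.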
NPC1 prom act – qHTS Assay for NPC1 Promoter Activators | Huh7 NPC1 promoter luciferase reporter, 24 h | AID 485313, 2010 | 320,000 tested, 2.4% active | Potency, µM (top dose mostly 9.22 µM), actives largely listed as activators; also: nearly all actives have a fitted effect of over 60% in size
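NPC1 promoter–luciferase Huh7 cells; 24 h compound; luminescence.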
SMN2 splice up – qHTS Assay for Enhancers of SMN2 Splice Variant Expression | HEK293 SMN2-luciferase splicing reporter, luminescence, 30-36 h | Potency, µM (highest dose often 46.1 µM), hits mostly activators | 210,000 tested, 2.8% active | AID 1458, 2008; also: nearly all actives have a fitted effect of over 55% in size
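qHTS luciferase splicing reporter: luminescence rises when SMN2 exon 7 is included in transfected HEK293 cells. Compound exposure lasted 30-36 h at 37C, with 4.5 mM final sodium butyrate as control, followed by a ONE-Glo read.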
FLuc modulator – qHTS profiling assay for firefly luciferase inhibitor/activator using purifed enzyme and Km concentrations of substrates (counterscreen for miR-21 project) | Potency, µM (highest dose often 57.5 µM), hits mostly inhibitors | purified FLuc, Km substrates, luminescence inhibition | 360,000 tested, 6.9% active | AID 588342, 2011 | Luciferin 4-monooxygenase (Photinus pyralis), P08659; also: nearly all actives have a fitted effect of over 55% in size
Target sequence (P08659 whole entry, looked up): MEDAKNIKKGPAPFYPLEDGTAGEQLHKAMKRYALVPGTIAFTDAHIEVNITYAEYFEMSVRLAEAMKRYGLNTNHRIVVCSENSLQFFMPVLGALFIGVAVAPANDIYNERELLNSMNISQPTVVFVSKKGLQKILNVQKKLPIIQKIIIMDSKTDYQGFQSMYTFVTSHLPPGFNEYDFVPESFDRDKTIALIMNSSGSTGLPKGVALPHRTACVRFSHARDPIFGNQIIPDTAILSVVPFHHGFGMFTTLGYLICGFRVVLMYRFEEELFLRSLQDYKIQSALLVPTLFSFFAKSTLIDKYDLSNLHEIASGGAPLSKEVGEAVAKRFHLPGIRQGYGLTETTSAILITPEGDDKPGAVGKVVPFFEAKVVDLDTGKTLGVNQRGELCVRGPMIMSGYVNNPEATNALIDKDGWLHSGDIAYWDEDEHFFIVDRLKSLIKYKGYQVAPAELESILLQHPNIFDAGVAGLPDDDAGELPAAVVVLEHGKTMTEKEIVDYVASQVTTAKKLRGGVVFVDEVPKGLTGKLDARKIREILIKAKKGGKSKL
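Purified P. pyralis luciferase, 10 nM final, with Km-level 10 uM D-luciferin and 10 uM ATP in 50 mM Tris acetate pH 7.5, 10 mM Mg acetate, 0.01% Tween-20, 0.05% BSA; 6-point qHTS titration about 60 µM downward; luminescence read.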
ELG1 genotoxic – qHTS screen for small molecules that induce genotoxicity in human embryonic kidney (HEK293T) cells expressing luciferase-tagged ELG1. HEK293T ELG1-luciferase reporter, luminescence, 16 h. 330,000 tested, 1.3% active. Potency, µM (titrated, usually from 46 µM), most hits filed as activators. AID 504466, 2011; also: nearly all actives have a fitted effect of over 60% in size
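Genotoxicity was scored as increased ELG1-luciferase reporter signal, measured by ONE-Glo luminescence (30 min, room temperature). Compound or vehicle exposure of the HEK293T reporter cells lasted 16 hr at 37°C.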
Hits are given with their value; i = inactive; ? = inconclusive; nt = no result given; [ ] = another dose, or the depositor's remark. Calls follow the shape of the dose curve; as a rule, active = well fitted curve in the direction sought with a large enough effect; inconclusive = small, poorly fitted or top-dose-only effect, or another doubt; inactive = no such curve, though single readings can be large; an effect the other way counts as inactive or inconclusive.

SMILES | ELG1 DNA repair | Rab9 promoter act | NPC1 prom act | SMN2 splice up | FLuc modulator | ELG1 genotoxic
O=C(O)Cc1sc(-c2ccccc2)nc1-c1ccccc1 | i | i | i | i | ? | i
COCCN=C1Sc2nc3ccc(C)cc3cc2CN1Cc1ccco1 | ? | i | i | i | 11µM | i
O=C(CSc1ncc2c(n1)-c1ccccc1N(Cc1ccc(Cl)cc1)S2(=O)=O)c1ccc(Cl)cc1 | nt | nt | nt | nt | i | nt
Cc1cccc(NC(=O)c2ccco2)c1C | i | i | i | nt | i | i
CC(c1ccccc1)c1nnc(NC(=O)Nc2ccccc2F)s1 (stereo not given) | ? | i | ? | nt | ? | i
Oc1ccc(/C=N/NC(=S)NC2CC3CCC2C3)cc1 (stereo not given) | ? | ? | 3.2µM | nt | ? | ?
CC(Oc1ccc(Cl)cc1Cl)c1nc(-c2ccccn2)no1 (stereo not given) | ? | ? | ? | i | 15µM | ?
CC1CC(C)CN(S(=O)(=O)c2cccc3cccnc23)C1 (stereo not given) | i | i | i | i | i | i
Cc1ccccc1Cn1ccc(-c2ccc3c(c2)OCO3)n1 | ? | i | ? | i | 15.1µM | i
Nc1cc(S(=O)(=O)Nc2ccccc2Cl)ccc1N1CCCCC1 | i | nt | nt | nt | nt | i
O=C1CC(c2ccc3c(c2)OCCO3)Oc2ccc([N+](=O)[O-])cc21 (stereo not given) | ? | 0.562µM | ? | nt | 0.269µM | 0.651µM
CCc1nc2ccccc2[nH]1 | i | i | i | i | i | i
COc1ccc(-c2c[n+]3c(n2-c2ccc(C)cc2)CCCCC3)cc1 | 0.92µM | i | i | nt | i | i
Oc1ccccc1-c1nc(NCc2ccco2)c2ccccc2n1 | i | i | i | i | i[2.3 µM] | i
CCOc1cccc(-c2cc(C(=O)Nc3ccon3)c3ccccc3n2)c1 | 13µM | i | i | nt | ? | i
CCN(CC)C(=O)CSc1nc2c(sc(=S)n2-c2ccccc2)c(=O)n1Cc1ccco1 | 23µM | i | i | i | i | i
CCCNc1ccc(S(=O)(=O)N(C(C)C)C(C)C)cn1 | i | i | i | i | i | i
O=c1[nH]c(CN2CCN(c3ccccc3)CC2)nc2scc(-c3ccccc3)c12 | i | i | i | ? | i | i
CCOc1ccc(NC(=O)CN2C(=O)CSC(C)C2=O)cc1 (stereo not given) | i | i | i | i | 17µM | i
c1ccc2c(c1)nnn1c3ccccc3nc21 | ? | i | 1.12µM | i | 4.78µM | 1.64µM
Cc1ccc(/C=C/C(=O)c2ccccc(=O)c2O)cc1C | 21µM | i | i | i | ? | ?
Cc1ccc(NC(=O)/C(C#N)=C(\N)C(Cl)(Cl)Cl)nc1 | ? | ? | ? | nt | 2.1µM | ?
CC(C)Cn1c(N)c(C(=O)COC(=O)c2cc(-c3ccccc3)nc3ccccc23)c(=O)n(C)c1=O | 7.31µM | i | i | i | i | i
O=C(/C=C/c1cccs1)N1CCN(c2ccccc2F)CC1 | ? | i | i | i | i | i
Cc1c(Cl)cccc1NC(=O)Cn1cnc2nc3c(cc2c1=O)CCCC3 | nt | nt | nt | nt | i | nt
SMILES | ELG1 DNA repair | Rab9 promoter act | NPC1 prom act | SMN2 splice up | FLuc modulator | ELG1 genotoxic
COCCNc1nc(-c2ccc(OC)cc2)c(-c2ccc(OC)cc2)s1 | 21µM | i | i | i | i | i
O=C(NCCc1cn2ccccc2n1)c1ccccc1F | i | i | i | i | i | i
COc1ccc(NC(=O)CCSc2ccc(F)cc2)cc1 | ? | 3.5µM | ? | nt | 15µM | ?
COc1ccc(NC(=O)CN2CCN(c3nc(-c4cccc(OC)c4)cs3)CC2)cc1 | 12µM | i | i | i | ? | i
Cc1ccc(NC(=O)c2cnccn2)cc1S(=O)(=O)N1CCCCCC1 | ? | nt | nt | nt | nt | i
CS(=O)(=O)c1cccc(C(=O)Nc2ccc3c(c2)OCCCO3)c1 | ? | 3.5µM | ? | nt | 15µM | ?
CN(C1=C(NC(=O)c2ccccc2)C(=O)c2ccccc2C1=O)C1CCS(=O)(=O)C1 (stereo not given) | 9.2µM | i | i | i | i | i
Cc1ccc(NC(=O)c2ccccc2OCC(=O)Nc2ccccc2F)cc1S(=O)(=O)N(C)C | ? | i | i | nt | 7.6µM | i
Cc1ccc(NC(=O)CN(C)CC(=O)Nc2cccc(F)c2)cc1S(=O)(=O)N1CCCCCC1 | ? | i | i | i | i | i
Cc1ccc(CNC(=O)C(C)n2nc(C)c3sc4ccccc4c3c2=O)cc1 (stereo not given) | nt | nt | nt | nt | 13µM | nt
O=C(CSc1nnc(NC(=O)c2ccc(F)cc2F)s1)NC1CCCC1 | ? | ? | ? | nt | 4.26µM | ?
CCCN1Cc2cccc(C(=O)Nc3ccc4c(c3)OCO4)c2C1=O | ? | i | i | nt | ? | i
CC(C)OC(=O)c1cc2ccccc2oc1=O | i | i | i | i | i | i
CCOC(=O)c1cccc(N/C=C/C(=O)c2ccc(OC)c(OC)c2)c1 | ? | 1.6µM | 0.63µM | i | 11µM | ?
COc1cc(OC)cc(-c2nnc(SCC(=O)N(Cc3ccccc3)C(C)(C)C)o2)c1 | 23µM | i | i | i | i | i
COc1ccccc1OCCNC(=O)CNC(=O)c1ccc(Cl)c(Cl)c1 | i | i | i | nt | i | i
Cc1ccc(NC(=O)C2CCN(S(=O)(=O)c3ccc4ccccc4c3)CC2)nc1 | ? | i | i | nt | ? | i
CC(C)c1nc2ccc(NC(=O)C34CC5CC(CC(C5)C3)C4)cc2[nH]1 | ? | i | i | i | 15.1µM | i
O=C1NN(c2ccccc2)C(=O)/C1=C\c1ccc(-c2cc([N+](=O)[O-])ccc2O)o1 | i | i | i | nt | 15µM | i
O=S(=O)(CCC(F)=C(F)F)c1nnnn1C1CCCCC1 | nt | nt | nt | i | nt | nt
Cc1ccc(NC(=O)C(=O)NN=C2CCCC2)cc1C | i | ? | i | nt | 13µM | i
COc1cc(/C=C(\C#N)c2ccccn2)ccc1OCc1ccccc1 | ? | i | i | i | ? | i
Cn1c(=O)c(/C=C/c2ccccc2)nc2ccccc21 | ? | 3.55µM | ? | 11.2µM | 2.69µM | ?
COc1ccc(CCNCc2c(C(=O)O)c(C)n(Cc3cccc(Cl)c3)c2C)c(OC)c1OC | nt | nt | nt | i | i | nt
Cc1ccc(-c2cc(C(=O)N3CCN(C(=O)c4ccco4)CC3)no2)cc1 | i | i | i | i | ? | i
CC(C)c1ccc(N=C2N=C(N)c3ccccc32)cc1 | ? | ? | i | nt | 0.48µM | ?
CCc1ccc(/C=N/NC(=O)c2c[nH]c3ccccc23)s1 | ? | 1.3µM | 2µM | 6.3µM | 6µM | ?
CCOC(=O)c1csc(NC(=O)c2cccs2)n1 | ? | 2.2µM | 2.2µM | nt | 13µM | ?
